Screening results (PubChem BioAssay)
Pf growth 48h: inhibits P. falciparum growth in the first generation, 48 h; Potency, µM (doses to about 28.7 µM), for the others: at the top dose activity change, negative = inhibition, hits mostly inhibitors; hit rate 5.9% among 310,000; P. falciparum luciferase growth in erythrocytes, 48 h; active = well fitted inhibition curve with a large enough effect; inconclusive = small, poorly fitted or top-dose-only effect, or another doubt; inactive = no such curve, though single readings can be large or run the other way; also: potency is read from the fitted curve at half-maximal effect; % is scaled to controls: 0 for no effect and ±100 for the full control effect
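In quantitative HTS format, infected erythrocytes bearing luciferase-reporter parasites were treated for a single generation at 37 C. Luminescence after adding detection reagent served as the growth measure.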
SARS PLpro yeast: SARS-CoV PLP inhibition in yeast; S. cerevisiae expressing SARS-CoV PLpro, growth rescue; Potency, µM (series often up to 32.9 µM), inactives show top-dose activity, positive = growth rescue, most hits filed as activators; hit rate 0.19% among 330,000; AID 485353; also: potency is read from the fitted curve at half-maximal effect; 0% is about no effect; nearly all actives have a fitted effect of over 55% in size
NS1 function inh: blocks influenza NS1 protein function; Potency, µM (highest dose often 46.1 µM), for the others: top-dose activity, positive = more growth; hit rate 0.4% among 270,000; also: potency is read from the fitted curve at half-maximal effect; actives are rising curves; nearly all actives have a fitted effect of over 50% in size
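A cell-based growth assay was used: compounds that relieve NS1-induced slow growth of budding yeast raise OD600. Assay medium was yeast nitrogen base with ammonium sulphate and -URA supplement, pH 6.0, with 2% galactose.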
Shiga toxin inh: blocks Shiga toxin action in Vero cells; Vero cells, Shiga toxin protein synthesis inhibition reporter; inhibition, % at 38.7 µM; hit rate 9.2% among 290,000; AID 2315; in the data active = inhibition mostly above about 28%, no sharp cut-off; inactive = mostly below about 43%; also: 0% is about no effect
Cycloheximide cs: affects cycloheximide protein synthesis inhibition readout, counter-screen. cell reporter, cycloheximide protein synthesis inhibition counterscreen. hit rate 12% among 300,000. max response, %. AID 2314; in the data active = max response mostly above about 13%, no sharp cut-off; inactive = mostly below about 14%; also: read at 38.3 µM for the half of the compounds with a filed dose; 0% is about no effect
Pf growth 96h: P. falciparum growth inhibition at 96 hours. P. falciparum luciferase reporter growth, 96 h. hit rate 6.9% among 320,000. AID 504834. Potency, µM (doses to about 28.7 µM), inactives show at the highest dose activity change, negative = inhibition, most hits filed as inhibitors; active = well fitted inhibition curve with a large enough effect; inconclusive = small, poorly fitted or top-dose-only effect, or another doubt; inactive = no such curve, though single readings can be large or run the other way; also: potency is read from the fitted curve at half-maximal effect; % is scaled to controls: 0 for no effect and ±100 for the full control effect
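Erythrocytes infected with luciferase-expressing P. falciparum were dispensed at 2% hematocrit and 0.05% parasitemia (final), then incubated with compounds 96 hours at 37 C in 5% CO2. Luminescence after detection reagent addition reported growth.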
Numbers without * were called inactive; i = inactive; ? = inconclusive; . = no result shown; [ ] = remark or other dose. Rows were chosen to be rich in hits. Some 21% of all compounds tested hit in one or more screens of this group. Unless noted, calls follow the shape of the full dose curve.

SMILES	Pf growth 48h	SARS PLpro yeast	NS1 function inh	Shiga toxin inh	Cycloheximide cs	Pf growth 96h
Cc1cccc2c(C(=O)N3CCCCC3)cc(-c3ccccc3)nc12	9.28µM*	-9.1%	-7.2%	-5.2	6.1	0.0%
Nc1nc2c(s1)COc1ccccc1-2	42.3%	-6.5%	-64.7%	42.5	13.7*	31.1%
Cc1cc(O)cc(C)c1NS(=O)(=O)c1ccc2ccccc2c1	6.9%	0.8%	-5.0%	3.0	-9.0	?
CC1CCN(CC(O)COc2ccc(-c3ccccc3)cc2)CC1 (stereo not given)	?	-2.7%	1.6%	.	4.6	-15.7%
O=C1NC(=O)N(Cc2ccccc2F)C1=O	35.9%	-0.4%	0.3%	2.9	1.3	25.2%
Cc1cccc(NC(=O)COC(=O)CN2CCCCCC2=O)c1C	.	1.1%	.	.	.	.
O=C(N1CCCCC1)C1(S(=O)(=O)c2ccccc2)CC=CC1	-1.6%	4.4%	9.8%	9.8	16.7*	17.1%
C/C(=N\NC(=O)c1ccc(CSc2nncn2C)cc1)c1cccs1	0.0%	-4.1%	7.4%	106.6*	28.4*	9.7%
CC(=O)Nc1ccc(N=Nc2c(C)[nH]n(C(N)=S)c2=O)cc1	-0.6%	-4.6%	.	87.8*	33.8*	?
O=C(O/N=C1\CCCc2ccccc21)c1cccs1	i	-3.9%	.	69.8*	35.8*	31.0%
O=C(CCN1C(=O)c2ccccc2C1=O)NCc1ccccc1	25.9%	4.2%	-4.0%	11.3	11.6	3.4%
Cc1ccccc1Cn1cc(NC(=O)c2nn(C)cc2Cl)cn1	35.6%	19.7%	-2.0%	27.7*	17.0	-28.6%
Cc1cc(C(=O)Nc2cnn(Cc3ccc(Cl)cc3Cl)c2)no1	4.15µM*	-12.6%	-10.8%	35.5*	14.5*	86.2%
Cc1cccc(NC(=O)Cn2nc(-c3ccco3)ccc2=O)c1C	-4.2%	5.5%	4.3%	1.9	4.1	59.6%
S=C(NCc1ccco1)N1CCN(c2ccccc2Cl)CC1	3.4%	-4.2%	.	-1.9	-2.5	-10.0%
Cc1cc2nc(-c3ccc(SCC(=O)N4CCN(C(=O)c5ccco5)CC4)nc3)[nH]c2cc1C	?	-6.8%	?	26.4*	19.8*	-13.7%
O=C(CS(=O)(=O)c1ccccc1)N1CCCCC1	10.3%	-3.2%	0.5%	1.4	9.3	2.62µM*
Cc1cccc2cc(CN(Cc3nnnn3C3CCCCC3)C3CCCC3)c3nnnn3c12	11.7µM*	-56.5%	11.7%	13.2	-3.4	.
C[C@@H](O)CN(CCN(C[C@@H](C)O)C[C@@H](C)O)C[C@@H](C)O.O=[N+]([O-])O.[Cu]	.	.	-2.6%	.	.	.
Cc1cc(C(=O)O)cc(S(=O)(=O)NNC(=O)c2cccs2)c1C	8.4%	-1.1%	1.2%	-0.6	0.5	15.4%
CCOc1ccc(/C=C(\C(=O)O)c2ccc(S(=O)(=O)N3CCCCC3)s2)cc1OC	.	-0.1%	.	.	.	.
N=c1c(C(=O)NCc2ccccc2)cc2c(=O)n3ccccc3nc2n1CCCN1CCOCC1	5.86µM*	3.5%	-11.9%	-3.2	-4.9	-14.1%
O=C(CSc1ncc(-c2ccccc2)n1CC1CCCO1)N1CCCCC1 (stereo not given)	?	6.6%	-3.9%	29.8	11.3	?
CCc1cc(C(c2ccncc2)N2CCN(C)CC2)c(NC(=O)c2ccccc2)s1 (stereo not given)	13.1µM*	-26.4%	-3.9%	-5.3	4.5	?
COc1cc2c(cc1NC(=O)CC1SC(N3CCCC3)=NC1=O)oc1ccccc12 (stereo not given)	6.57µM*	-3.2%	-40.5%	7.7	-1.1	1.17µM*
SMILES	Pf growth 48h	SARS PLpro yeast	NS1 function inh	Shiga toxin inh	Cycloheximide cs	Pf growth 96h
COc1cc(S(=O)(=O)NCCN2CCOCC2)ccc1-n1cnnn1	13.2%	0.3%	.	46.9	1.2	53.0%
CCC(C)c1ccc(NC(=S)NCc2cccs2)cc1 (stereo not given)	0.0%	-7.4%	-54.5%	76.5*	22.8*	25.0%
Cc1c(C(N)=O)sc2ncn(CC(=O)NCCc3ccccc3)c(=O)c12	12.9%	0.0%	2.4%	-12.3	-1.0	?
COc1ccc(N(C(=O)c2ccco2)C(C(=O)NC2CCCC2)c2ccc(N(C)C)cc2)cc1OC (stereo not given)	13.1µM*	15.2%	-6.6%	14.0	7.0	101.1%
COc1ccc2cc(-c3ccccc3)ncc2c1	290.4%	-6.6%	-38.7%	84.6*	42.2*	162.5%
Cc1cccc(C(=O)NCc2nnc3c4ccccc4c(-c4ccccc4)nn23)c1	15.5%	?	24.0%	-12.7	-4.9	?
CCOc1ccc(C(=O)NCC2CCCO2)cc1OCC (stereo not given)	18.3%	0.1%	0.1%	23.6	5.6	?
c1ccc(OCCN2CCN(Cc3nc(-c4ccc5c(c4)OCO5)no3)CC2)cc1	36.3%	-0.3%	-3.2%	3.0	7.2	14.7µM*
CC1=CC(C)(C)Nc2ccc(OC(=O)CCN3C(=O)c4ccccc4C3=O)cc21	13.1µM*	?	-15.8%	23.2	21.6*	6.3%
CNC(=O)Cn1nc(-c2ccc(C)c(S(=O)(=O)N(C)C)c2)c2ccccc2c1=O	-11.9%	-26.4%	0.8%	8.6	2.2	9.28µM*
CC(=O)c1cccc(NS(=O)(=O)c2cc3c(cc2C)NC(=O)CO3)c1	17.5%	-0.1%	5.3%	-10.9	12.4	14.7µM*
COCC(C)n1c(C)cc(C(=O)COC(=O)/C=C/c2cccc(F)c2)c1C (stereo not given)	-4.0%	0.1%	.	27.2	13.6	10.3%
NC(=O)c1ccsc1NC(=O)c1ccc(S(=O)(=O)N2CCCc3ccccc32)cc1	?	-30.5%	?	7.1	3.4	10.4µM*
CC(NC(=O)c1cc(-c2ccncc2)nc2ccc(Cl)cc12)C1CCCO1 (stereo not given)	?	1.1%	-54.1%	38.0*	13.2*	-21.8%
Cc1ccccc1NCC(=O)c1ccc(Br)cc1	32.7%	3.2%	4.8%	-9.1	-3.6	-0.6%
CCCc1c(C)nc2ccc(OC)cc2c1SCCC(=O)O	10.2%	6.2%	-5.4%	-11.0	-4.2	11.7µM*
O=C(CCS(=O)(=O)c1ccc(Br)cc1)Nc1ccc2c(c1)OCO2	0.6%	6.0%	-1.0%	36.0	14.8*	0.465µM*
COc1ccc(C)cc1NC(=O)C(Sc1nnc(Nc2ccccc2F)s1)c1ccccc1 (stereo not given)	-12.9%	-4.5%	?	-5.8	11.0*	0.0%
N#C/C(=C/c1ccc(O)c(O)c1)c1nc2ccccc2[nH]1	1.7%[0.00184 µM]	-0.9%	3.5%	76.6*	26.2*	4.3%
COCC(C)n1c(C)cc(C(=O)CSc2nnnn2-c2ccc(O)cc2)c1C (stereo not given)	?	-0.7%	.	49.9*	28.5*	-29.2%
CCOc1ccccc1N/C(=N/c1nc(C)cc(C)n1)NC(=O)Nc1ccc(Cl)c(Cl)c1	?	5.8%	0.2%	-5.6	-2.0	-7.9%
CC(=O)Nc1cccc(C(=O)Nc2cccnc2)c1	18.6%	-2.1%	.	-8.6	2.3	8.6%
